A3A deaminase – APOBEC3A ssDNA deaminase inhibitors, primary screen, selectivity assay for APOBEC3G inhibitor project, biochemical, FAM/TAMRA oligo cleavage fluorescence | AID 493011, 2011 | DNA dC->dU-editing enzyme APOBEC-3A (Homo sapiens), P31941 | inhibition, % at 20 µM | recombinant A3A, FAM/TAMRA ssDNA deamination fluorescence | 330,000 tested, 0.41% active;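 active = at least 40% inhibition at 20 µM here, with at most 30% in a related deaminase screen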;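 also: plate controls were A3A with DMSO for no effect and wells lacking A3A enzyme for full effect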
Target sequence (P31941 whole entry, looked up): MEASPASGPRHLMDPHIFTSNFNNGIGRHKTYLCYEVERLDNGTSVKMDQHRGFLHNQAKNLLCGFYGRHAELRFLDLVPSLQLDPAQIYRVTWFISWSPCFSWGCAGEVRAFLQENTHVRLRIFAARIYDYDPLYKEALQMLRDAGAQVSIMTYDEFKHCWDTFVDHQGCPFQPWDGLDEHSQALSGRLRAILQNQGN
A3G deaminase – APOBEC3G DNA deaminase inhibitors, primary screen, biochemical, fluorescence, single-stranded DNA substrate, uHTS; DNA dC->dU-editing enzyme APOBEC-3G (Homo sapiens), Q9HC16; recombinant A3G, ssDNA deamination FAM/TAMRA fluorescence; inhibition, % at 20 µM; 330,000 tested, 0.28% active;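 active = inhibition of at least 40% at 20 µM, with no more than 30% in the related APOBEC3A deaminase screen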;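 also: plate controls were DMSO wells with A3G for no effect and wells lacking A3G enzyme for full effect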
Target sequence (Q9HC16 whole entry, looked up): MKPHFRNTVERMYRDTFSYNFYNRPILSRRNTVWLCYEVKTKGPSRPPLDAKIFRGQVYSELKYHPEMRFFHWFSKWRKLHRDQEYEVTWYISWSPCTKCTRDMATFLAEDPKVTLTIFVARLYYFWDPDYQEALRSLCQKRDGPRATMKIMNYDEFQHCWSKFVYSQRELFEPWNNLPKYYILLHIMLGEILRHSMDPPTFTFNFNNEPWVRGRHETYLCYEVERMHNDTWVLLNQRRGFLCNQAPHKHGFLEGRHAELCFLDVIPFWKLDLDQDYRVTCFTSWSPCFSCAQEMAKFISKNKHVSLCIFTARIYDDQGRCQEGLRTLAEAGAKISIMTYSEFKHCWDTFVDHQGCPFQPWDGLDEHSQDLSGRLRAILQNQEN
PABP FP inh – PABP poly(A) RNA binding inhibitors, primary screen, biochemical, fluorescence polarization, uHTS | Polyadenylate-binding protein 1 (Homo sapiens), P11940 | calls only at 35 µM | 290,000 tested, 1% active | AID 2014, 2009;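 also: calls also rest on retests at 20 µM and on dose response follow-up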
PHOSPHO1 block – PubChem AID 1565; Phosphoethanolamine/phosphocholine phosphatase (Homo sapiens), Q8TCT1; recombinant PHOSPHO1, absorbance phosphatase assay; inhibition, % at 13.3 µM; 290,000 tested, 1.1% active; in the data active = inhibition above about 60%
PABP1 MLLE inh – inhibitors of PABP1 MLLE–PAM2 peptide binding, primary screen, biochemical, fluorescence polarization, FITC-PAM2, GST-MLLE. 360,000 tested, 0.36% active. inhibition, % at 20 µM. AID 588489, 2011. Polyadenylate-binding protein 1 (Homo sapiens), P11940; in the data active = inhibition above about 35%, passing the limit was not always enough;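 also: plate controls were DMSO wells with GST-MLLE for no effect and wells lacking GST-MLLE protein for full effect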
eIF4H inh – human eIF4H binding inhibitors, primary screen, translation initiation inhibitor project, biochemical, uHTS, fluorescence polarization; Eukaryotic translation initiation factor 4H (Homo sapiens), Q15056; eIF4H fluorescence polarization binding assay; inhibition, % at 35 µM; 290,000 tested, 0.94% active; AID 2012, 2009;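 also: calls also rest on retests at 20 µM and on dose response follow-up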
* = called active by the depositor; i = inactive; ? = inconclusive; nt = no result shown; + = active, no number. Hits are enriched below; roughly 2.6% of the tested compounds scored in any of these assays. Unless noted, no rule for the calls is given here.

SMILES	A3A deaminase	A3G deaminase	PABP FP inh	PHOSPHO1 block	PABP1 MLLE inh	eIF4H inh
Cc1cc(C)cc(Cn2c3ccc(NC(=O)NCc4ccc(F)cc4)cc3c(=O)n2C)c1	nt	nt	nt	nt	-6	nt
COc1ccc(-c2nnc(NC(=O)c3cccs3)s2)c(OC)c1	8	16	i	39	0	55*
Cc1nnc(NC(=O)c2sc3ccccc3c2Cl)s1	-3	-6	i	-2	2	-6
O=C(COc1cccc2cccnc12)NNC(=O)Nc1ccccc1	3	-7	i	61*	-1	-3
COc1ccc2c(c1)C1C=CCC1C(c1cc3c(cc1Br)OCO3)N2 (centres undefined)	-2	-6	i	24	-23	70*
S=c1[nH]nc(-c2ccc(Cl)cc2)n1CCCN1CCOCC1	3	-3	i	-23	-34	-5
COc1ccccc1CN1CC(C(=O)N(C)CCc2nc3ccc(F)cc3[nH]2)CCC1=O (centres undefined)	-9	-7	nt	64*	1	nt
COC(=O)c1cccc(NC(=O)CSc2nc(O)c(-c3ccccc3)c(=O)[nH]2)c1	5	-12	+	34	29	?
Cc1cccc(NC(=O)COC(=O)c2ccccc2SCC(=O)N2CCCC2)c1	-6	-7	i	33	9	-15
COc1ccc(CC(=O)NNC(=S)NC(=O)c2cccnc2)cc1	1	32	i	85*	26	0
O=C(COC(=O)c1ccc[nH]c1=O)NC1CC1	-1	-6	nt	nt	-4	nt
N#CC1=C2SCN(Cc3ccco3)CN2C(=O)CC1c1cccc2ccccc12 (centres undefined)	-3	5	i	39	-15	6
Cc1ccc(/C=N/n2c(-c3ccccn3)n[nH]c2=S)o1	-1	31	i	-46	-23	13
COc1ccccc1Nc1nc(N)nc(CN2CCCCC2)n1	-1	-5	+	9	-10	2.7*
O=c1cc(-c2ccccc2)[nH]c2[nH]n(-c3ccccc3)c(=O)c12	1	1	i	14	11	-3
CCn1c(C)nnc1SCC(=O)NC1CCCC1	0	-3	i	11	-4	-4
Cc1cc(C(=O)CSc2nnc(-c3ccncc3)n2-c2ccccc2)c(C)n1C	-2	-7	+	77*	-41	120*
Cc1ccc(/C=c2\sc3nc(-c4ccccc4Br)nn3c2=O)o1	71	34	i	-27	-23	80
N#C/C(=C\c1ccc(Cl)cc1)c1nc2ccccc2o1	-4	1	+	2	11	81*
CCOc1ccccc1NC(=O)CN1C(=O)C(C)SC(C)C1=O (centres undefined)	4	2	i	28	9	-3
COc1cc(C(=S)N2CCC(C(N)=O)CC2)ccc1O	-1	11	i	17	19	-6
CCC(=O)N=c1ccn(C2=Nc3ccccc3NC2=C(C#N)C#N)cc1	7	-2	+	45	11	73*
CCc1nc2sccc2c(=O)n1N	3	-3	i	48	9	4
COc1ccc(-c2ccc(CCC(=O)O)n2NC(N)=O)cc1	4	5	i	19	4	-5
Cn1c(-c2sccc2OCc2ccc(Cl)cc2Cl)n[nH]c1=S	2	9	i	12	-13	2
SMILES	A3A deaminase	A3G deaminase	PABP FP inh	PHOSPHO1 block	PABP1 MLLE inh	eIF4H inh
COc1nccnc1NS(=O)(=O)c1ccc(NC(=S)NC(=O)/C=C/c2ccccc2)cc1	-1	1	i	-7	45*	1
COc1ccc(C(=O)CCS(=O)(=O)c2ccc(C)cc2)cc1OC	-2	-4	i	24	23	-8
CC(Sc1nnc(COc2ccc3ccccc3c2)n1C)C(=O)O (centres undefined)	-3	-3	i	76*	-112	0
O=C(NCc1ccc2c(c1)OCO2)C1CC(=O)N(C2CCCC2)C1 (centres undefined)	-7	-2	i	64*	-13	-3
O=C(NCc1ccco1)c1ccc(-c2ccc(F)c(F)c2)c2ccoc12	nt	nt	nt	nt	-13	nt
CCCCCCCCS(=O)c1sc2nc(C)cc(C)c2c1N (centres undefined)	-6	-6	i	94*	10	-9
Cc1nnc(NC(=O)C2c3ccccc3Oc3ccccc32)s1	-15	11	i	-1	38*	3
COc1ccc([N+](=O)[O-])cc1NC(=O)COC(C)=O	5	-7	i	65*	-4	0
O=C(CNC(=O)c1ccccn1)N=Nc1c(O)[nH]c2ccccc12	1	-7	i	22	-14	2
CCOC(=O)[C@@H]1[C@H]2COc3cc(OC)ccc3[C@H]2N2C(=O)N(c3ccc(Br)cc3)C(=O)[C@]12C	-5	-7	nt	nt	-4	nt
CC(/C=C1\SC(=S)N(CCC(=O)Nc2ccccc2O)C1=O)=C\c1ccccc1	-6	-9	+	48	-51	51
O=c1[nH]c2ccc(NC(=S)Nc3ccc(F)cc3)cc2[nH]1	1	-6	i	-29	19	2
COC(=O)c1sccc1NC(=O)Nc1cccc(C)c1C	-2	-7	i	61*	-1	11
COC(=O)CN(c1ccc(OC)cc1OC)S(=O)(=O)c1ccccc1[N+](=O)[O-]	-2	-7	i	6	5	-10
CC1CCN(C(c2ccc(N(C)C)cc2)c2nnnn2Cc2ccccc2)CC1 (centres undefined)	-5	-5	i	69*	2	1
COc1cc(NC(=O)c2ccc3c(=O)n(Cc4ccco4)c(=S)[nH]c3c2)cc(OC)c1OC	-2	-4	i	76*	-50	64*
Cc1ccc(OCC(=O)c2c[nH]c3ccccc23)c([N+](=O)[O-])n1	3	-2	i	20	-3	20
COc1cc(C(=O)NNC(=O)c2cc(S(=O)(=O)N(C)C)ccc2N2CCCC2)cc(OC)c1OC	-1	-3	nt	nt	-2	nt
COc1cccc(NC(=O)CN2C(=O)CSc3ccc(S(=O)(=O)N4CCCCC4)cc32)c1	-2	-1	nt	30	7	nt
CCOC(=O)c1c(N)sc2c1CCS(=O)(=O)C2	4	29	i	79*	39*	18
Cc1c(Cl)cccc1NC(=S)NCCc1ccc(S(N)(=O)=O)cc1	-3	-3	i	4	42*	3
Cc1cccc(NC(=O)CN2C(=O)N/C(=C/c3ccc(C)o3)C2=O)c1	nt	nt	i	-9	-9	15

Compound activity: PubChem BioAssay, Sanford-Burnham Center for Chemical Genomics
